Compound activity from PubChem BioAssay.
The list is not random: actives were taken first. Their share in the collection is about 32%.
CYP2C19 inh – blockers of cytochrome P450 2C19 activity – biochemical, luminescence, ADME assay, primary screen; 96,000 compounds, 21% hits; CYP2C19 Supersomes, luciferin-H EGE luminescence, 30 min; inhibition, % at 5 µM; P33261; AID 778, 2007;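 active = CYP2C19 inhibition above a set limit at 5 µM in the primary screen, cut at about 50% in these data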;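 note: plate controls were negative control wells for no effect and 2.5 mM tranylcypromine positive control for full effect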
Target sequence (P33261 whole entry, looked up): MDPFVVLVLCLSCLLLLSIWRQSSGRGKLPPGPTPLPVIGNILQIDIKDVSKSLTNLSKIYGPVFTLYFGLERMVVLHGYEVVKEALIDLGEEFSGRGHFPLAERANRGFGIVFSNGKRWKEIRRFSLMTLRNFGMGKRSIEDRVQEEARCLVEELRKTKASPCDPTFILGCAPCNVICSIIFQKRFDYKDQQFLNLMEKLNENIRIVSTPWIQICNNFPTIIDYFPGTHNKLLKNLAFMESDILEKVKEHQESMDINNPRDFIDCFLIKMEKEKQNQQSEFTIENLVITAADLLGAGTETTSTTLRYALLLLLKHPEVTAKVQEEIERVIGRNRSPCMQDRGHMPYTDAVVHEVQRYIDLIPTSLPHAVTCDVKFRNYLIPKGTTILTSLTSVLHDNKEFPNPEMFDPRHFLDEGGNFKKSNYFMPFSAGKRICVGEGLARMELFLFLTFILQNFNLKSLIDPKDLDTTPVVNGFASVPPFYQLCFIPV
PostGolgi ctrl – growth inhibition of yeast control strain, primary screen, counter-screen for post-Golgi transport modulator project | inhibition, % at 10 µM | AID 738, 2007 | 98,000 compounds, 5% hits | efflux-deficient yeast background strain, growth absorbance A615, 16 h
CYP2C19 act – human CYP2C19 activators, primary screen, biochemical, luminescence. Cytochrome P450 2C19 (Homo sapiens), P33261. activation factor at 5 µM. AID 1025, 2008. 96,000 tested, under 10 active. recombinant CYP2C19, luciferin-H EGE luminescence; stronger effect = higher value; 0 = fully inhibited enzyme, 1 = untreated enzyme;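 active = activation factor of at least 2 at 5 µM in the primary screen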;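 note: 0 = wells with 2.5 mM tranylcypromine and 1 = vehicle-only wells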
PostGolgi yeast – phenotypic screen on post-Golgi transport, primary screen | post-Golgi transport phenotypic cell assay | inhibition, % at 10 µM | 98,000 compounds, 0.9% hits | AID 739, 2007;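 note: yeast cells grown in 1536-well plates; yeast grown about 18 h at 30C before absorbance read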
CYP2C9 act – human CYP2C9 activators, primary screen, biochemical, luminescence. Cytochrome P450 2C9 (Homo sapiens), P11712. recombinant CYP2C9, luciferin-H conversion; stronger effect = higher value; factor 1 = untreated enzyme, 0 = blocked. activation factor at 5 µM. 96,000 compounds, 1.4% hits. AID 1024, 2008;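 active = activation factor of 2 or more for CYP2C9 at a 5 µM dose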;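 note: 0 = sulfaphenazole-blocked wells and 1 = vehicle-only wells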
CYP2C9 inh – blockers of cytochrome P450 2C9 activity – biochemical, luminescence, ADME assay, primary screen. AID 777, 2007. CYP2C9 Supersomes, luciferin-H conversion. 96,000 compounds, 20% hits. inhibition, % at 5 µM;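 active = blocking of liver enzyme CYP2C9 beyond about 50% at 5 µM, limit read from the data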
* marks the source's active call; other numbers are inactive results. Cut-off read from the data, not from the text of the source, unless noted: active = inhibition above about 30%; inactive = the rest.

Results for COc1ccc(OC)c(-n2c(-c3cccc(O)c3)n[nH]c2=S)c1 ?
CYP2C19 inh: -5; PostGolgi ctrl: 20; CYP2C19 act: 1; PostGolgi yeast: -2; CYP2C9 act: 1; CYP2C9 inh: -4

Results for Cc1onc(-c2ccccc2)c1C(=O)Nc1cc(C(F)(F)F)ccc1N1CCOCC1 ?
CYP2C19 inh: 65*; PostGolgi ctrl: 43*; CYP2C19 act: 0.4; PostGolgi yeast: 2; CYP2C9 act: 0.4; CYP2C9 inh: 56*

Results for CC(O)c1nc2ccccc2n1C/C=C/c1ccccc1 (stereo not given) ?
CYP2C19 inh: 98*; PostGolgi ctrl: 12; CYP2C19 act: 0; PostGolgi yeast: -3; CYP2C9 act: 0.5; CYP2C9 inh: 55*

Results for CCOc1ccccc1NC(=O)c1ccc(S(=O)(=O)N(C)C)cc1 ?
CYP2C19 inh: 28; PostGolgi ctrl: 2; CYP2C19 act: 0.7; PostGolgi yeast: -2; CYP2C9 act: 0.6; CYP2C9 inh: 36

What do the screens show for `Cc1ccc(Nc2nc(=O)c3cccnc3s2)cc1`?
CYP2C19 inh: 94*; PostGolgi ctrl: 6; CYP2C19 act: 0.1; PostGolgi yeast: 5; CYP2C9 act: 0.2; CYP2C9 inh: 82*

How did O=C(c1cc(-c2cccnc2)nc2ccc(Br)cc12)N1CCN(c2ncccn2)CC1 do in these assays?
CYP2C19 inh: 34; PostGolgi ctrl: 13; CYP2C19 act: 0.7; PostGolgi yeast: 8; CYP2C9 act: 0.4; CYP2C9 inh: 58*

What do the screens show for `N#CC(C(=O)Nc1cccc(Cl)c1)=C1Nc2ccccc2N1`?
CYP2C19 inh: -23; PostGolgi ctrl: 13; CYP2C19 act: 1.2; PostGolgi yeast: -18; CYP2C9 act: 1.1; CYP2C9 inh: -11

How did CCN1C(=O)/C(=C\c2ccc3c(c2)OCO3)C(C(=O)OC)=C1C do in these assays?
CYP2C19 inh: 15; PostGolgi ctrl: -5; CYP2C19 act: 0.8; PostGolgi yeast: 23; CYP2C9 act: 0.6; CYP2C9 inh: 39

Results for COC(=O)c1cc(NC(=O)c2ccc(Cn3cc(Cl)cn3)o2)cc(C(=O)OC)c1 ?
CYP2C19 inh: 77*; PostGolgi ctrl: 6; CYP2C19 act: 0.2; PostGolgi yeast: -6; CYP2C9 act: 0.1; CYP2C9 inh: 89*

How did COc1ccc(OC)c(NC(=O)CN(c2ccc(C)cc2)S(=O)(=O)c2c(C)noc2C)c1 do in these assays?
CYP2C19 inh: 20; PostGolgi ctrl: 9; CYP2C19 act: 0.8; PostGolgi yeast: -10; CYP2C9 act: 0.8; CYP2C9 inh: 19

Results for COC(=O)C1ON2OC(C(=O)OC)C(C(=O)OC)C2C1CC(C)=O (stereo not given) ?
CYP2C19 inh: -2; PostGolgi ctrl: -1; CYP2C19 act: 1; PostGolgi yeast: 1; CYP2C9 act: 1; CYP2C9 inh: 2

How did Cc1ccc(NC(=O)c2ccc(CSc3nnnn3C)cc2)cc1 do in these assays?
CYP2C19 inh: 16; PostGolgi ctrl: -1; CYP2C19 act: 0.8; PostGolgi yeast: 3; CYP2C9 act: 0.8; CYP2C9 inh: 21

How did O=C(COc1ccccc1F)c1ccc(O)cc1O do in these assays?
CYP2C19 inh: 92*; PostGolgi ctrl: -1; CYP2C19 act: 0.1; PostGolgi yeast: -6; CYP2C9 act: 0.9; CYP2C9 inh: 6

How did Cc1sc(-c2ccccn2)nc1OC(=O)c1ccc(Cl)cc1 do in these assays?
CYP2C19 inh: -10; PostGolgi ctrl: 6; CYP2C19 act: 1.1; PostGolgi yeast: 29; CYP2C9 act: 1; CYP2C9 inh: -3

Results for CCC(c1nnnn1CCOC)N1CCN(c2cccc(C(F)(F)F)c2)CC1 (stereo not given) ?
CYP2C19 inh: 69*; PostGolgi ctrl: 11; CYP2C19 act: 0.3; PostGolgi yeast: 5; CYP2C9 act: 0.4; CYP2C9 inh: 55*

How did COCC(=O)NCCc1ccc(S(N)(=O)=O)cc1 do in these assays?
CYP2C19 inh: -4; PostGolgi ctrl: 17; CYP2C19 act: 1; PostGolgi yeast: -8; CYP2C9 act: 1; CYP2C9 inh: -1

Results for O=C(Oc1ccc2ccccc2c1Cl)N1CCCC1 ?
CYP2C19 inh: 75*; PostGolgi ctrl: 7; CYP2C19 act: 0.2; PostGolgi yeast: -9; CYP2C9 act: 0.7; CYP2C9 inh: 31

What do the screens show for `C=CCc1cc(C)ccc1OCC(O)CN1CCN(c2ccccc2)CC1` (stereo not given)?
CYP2C19 inh: 20; PostGolgi ctrl: 15; CYP2C19 act: 0.8; PostGolgi yeast: 3; CYP2C9 act: 0.9; CYP2C9 inh: 12

What do the screens show for `CCCCc1ccc(NC(=O)C2CCN(S(C)(=O)=O)CC2)cc1`?
CYP2C19 inh: -10; PostGolgi ctrl: 2; CYP2C19 act: 1.1; PostGolgi yeast: -1; CYP2C9 act: 0.9; CYP2C9 inh: 12

How did COC(=O)c1cc2occc2n1CC(=O)Nc1ccc(OC)c(OC)c1OC do in these assays?
CYP2C19 inh: 23; PostGolgi ctrl: 9; CYP2C19 act: 0.8; PostGolgi yeast: 17; CYP2C9 act: 0.6; CYP2C9 inh: 44

Results for O=C(Cn1ncc2c1-c1ccccc1OC2)N1CCN(Cc2ccc3c(c2)OCO3)CC1 ?
CYP2C19 inh: 8; PostGolgi ctrl: 16; CYP2C19 act: 0.9; PostGolgi yeast: -20; CYP2C9 act: 0.3; CYP2C9 inh: 68*

How did Cc1cccc(Oc2ncnc3oc(-c4ccccc4)cc23)c1C do in these assays?
CYP2C19 inh: 28; PostGolgi ctrl: 10; CYP2C19 act: 0.7; PostGolgi yeast: -7; CYP2C9 act: 0.5; CYP2C9 inh: 54*

How did C#CCSc1nnc(-c2c[nH]c3ccccc23)n1C do in these assays?
CYP2C19 inh: 15; PostGolgi ctrl: 10; CYP2C19 act: 0.8; PostGolgi yeast: 4; CYP2C9 act: 1; CYP2C9 inh: -4

What do the screens show for `CSc1nnc(C)c(/C=C/Nc2ccc(F)cc2)n1`?
CYP2C19 inh: 18; PostGolgi ctrl: 6; CYP2C19 act: 0.8; PostGolgi yeast: 15; CYP2C9 act: 0.6; CYP2C9 inh: 39

Results for COc1cc(/C=N/NC(=O)c2cccc([N+](=O)[O-])c2)ccc1OCc1ccc(C)cc1 ?
CYP2C19 inh: -3; PostGolgi ctrl: 1; CYP2C19 act: 1; PostGolgi yeast: -21; CYP2C9 act: 1.2; CYP2C9 inh: -24

What do the screens show for `Cc1c(C(=O)Nc2ccncc2)sc2nc(-c3ccc(F)cc3)cn12`?
CYP2C19 inh: 45; PostGolgi ctrl: -7; CYP2C19 act: 0.6; PostGolgi yeast: -2; CYP2C9 act: 0.3; CYP2C9 inh: 74*

How did COC(=O)c1c(NC(=O)c2ccco2)sc2c1CCC2 do in these assays?
CYP2C19 inh: 23; PostGolgi ctrl: 26; CYP2C19 act: 0.8; PostGolgi yeast: -4; CYP2C9 act: 0.6; CYP2C9 inh: 40

How did O=C(NC1CC1)C1=NOC(CNc2ncc(C(F)(F)F)cc2Cl)C1 (stereo not given) do in these assays?
CYP2C19 inh: 85*; PostGolgi ctrl: -17; CYP2C19 act: 0.2; PostGolgi yeast: 7; CYP2C9 act: 2.4*; CYP2C9 inh: -139

What do the screens show for `CCOC(=O)c1ccc(NC(=O)c2cn(-c3ccccc3)nc2-c2ccncc2)cc1`?
CYP2C19 inh: 15; PostGolgi ctrl: 30*; CYP2C19 act: 0.8; PostGolgi yeast: 90*; CYP2C9 act: 0.7; CYP2C9 inh: 31
